In all, about 320,000 compounds went through this assay and about 3,300 (1%) were called active. The list comes from a sample in which actives are over-represented; it also holds similar structures and randomly drawn compounds. Unmarked numbers belong to inactive results.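 How the source made its calls: active means every valid replicate shows activation above 250% relative to neutral control wells; inactive means the rest, any valid replicate at or below 250%.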
Assay: yeast Mot1-301 growth rescue at high temperature, primary screen, SUMOylation pathway inhibitor project, S. cerevisiae, ATP luminescence, 38.5C (AID 2716);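 further: OY570 slx delta 5 strain wells were the positive control but not used for scaling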
Conditions: S. cerevisiae Mot1-301 growth rescue, at 18.8 µM, hits give high values, percent above DMSO median, 100 means doubled

Compared with `O=C(CCNC(=O)c1ccc(Cl)cc1)NC1CCCc2ccccc21` (centres undefined), `Cc1ccc(NC(=O)CCNC(=O)c2ccc([N+](=O)[O-])cc2)cc1S(=O)(=O)N1CCOCC1` is lower in growth rescue: 118% for the first, -3.52% for the second.

Going from `Cc1ccccc1-c1nc(CS(=O)(=O)CC(=O)NC(C)c2ccccc2)c(C)o1` (centres undefined) to `Cc1ccccc1-c1nc(CS(=O)(=O)CC(=O)N2CCc3ccccc3C2)c(C)o1`, the growth rescue falls from 5.04% to -11.2%.

Compared with `N#CCc1ccc(OC(=O)c2cccnc2)cc1`, `O=C(Oc1ccc(Br)cc1)c1cccnc1` is lower in growth rescue: 9.1% for the first, 1.84% for the second.

Compared with `Cc1nc2ccc(NC(=O)c3cccc(S(=O)(=O)N4CCOCC4)c3)cc2s1`, `O=S(=O)(c1ccc(SCc2ccc(Br)cc2)nc1)N1CCOCC1` is higher in growth rescue: -14.6% for the first, 0.526% for the second.

First: CCc1cccc(NC(=O)C2CCCN(S(=O)(=O)c3ccc4[nH]c(=O)ccc4c3)C2)c1 (centres undefined)
Second: CC1CCN(S(=O)(=O)c2ccc3[nH]c(=O)ccc3c2)CC1
The growth rescue of the first is lower: -9.11% for the first, 14.3% for the second.

First: C[C@H](CO)N1C[C@H](C)[C@@H](CN(C)C(=O)NC2CCCCC2)Oc2ccc(NC(=O)c3ccncc3)cc2C1=O
Second: Cc1ccc(C(C(=O)NC2CCCCC2)N(C(=O)c2csnn2)C2CC2)o1 (centres undefined)
The growth rescue of the first is higher: -1.03% for the first, -6.5% for the second.

Compared with `CCOC(=O)c1ccc(N2C(=O)CC(N(C)Cc3ccccc3)C2=O)cc1` (centres undefined), `CCCCOC(=O)c1ccc(N2C(=O)CC(N3CCN(C/C=C/c4ccccc4)CC3)C2=O)cc1` (centres undefined) is lower in growth rescue: 94.8% for the first, -18% for the second.

First: N#CCCN1CCN(S(=O)(=O)c2ccc(S(=O)(=O)NC3CCCCC3)cc2)CC1
Second: CSc1ccc(S(=O)(=O)NC2CCCCC2)cc1
The growth rescue of the first is higher: 111% for the first, 5.7% for the second.

Compared with `CC(C)C(NC(=O)c1c(F)cccc1F)C(=O)NNC(=O)c1ccccc1` (centres undefined), `CC(C)CCNC(=O)c1cccnc1Sc1ccccc1` is higher in growth rescue: -1.01% for the first, 2.14% for the second.

Going from `Cc1ccc(C)c(S(=O)(=O)Nc2cccc(-n3cnnn3)c2)c1` to `Cc1ccc(S(=O)(=O)n2cnc3ccccc32)c(C)c1`, the growth rescue falls from -7.94% to -12.4%.

Compared with `Cc1nc(-c2nnc(SCC(=O)Nc3cc(C(F)(F)F)cc(C(F)(F)F)c3)n2C)cs1`, `Cc1ccc(-n2c(SCC(=O)Nc3ccc4c(c3)OCO4)nnc2-c2ccccn2)cc1` is lower in growth rescue: 16.5% for the first, -3.71% for the second.

First: COc1cc(OC)c(C(=O)NCc2ccc3c(c2)OCO3)cc1OC
Second: COc1cccc(CNCc2ccc3c(c2)OCO3)c1
The growth rescue of the first is higher: 1.21% for the first, -12.1% for the second.

First: O=C(CSc1nnc(-c2ccncc2)o1)Nc1cccc(Cl)c1
Second: CCC(=O)Nc1ccc(C(=O)CSc2nnc(CNc3ccc(Cl)cc3)o2)cc1OC
The growth rescue of the first is higher: -11.5% for the first, -12.4% for the second.

Going from `COc1ccc(-c2c(C#Cc3ccsc3)c3cc(-c4ccc(CN5CCOCC5)cc4)ccc3n2C)cc1` to `Cc1ccc(CNC(=O)C(=O)c2cn(CC(=O)N3CCOCC3)c3ccccc23)cc1`, the growth rescue rises from -20.4% to 279%.

Going from `COCCn1c(CN2CCC(Cc3ccccc3)CC2)nc2c1c(=O)n(C)c(=O)n2C` to `CC1CCCN(Cc2nc3c(c(=O)n(C)c(=O)n3C)n2CC(=O)c2ccccc2)C1` (centres undefined), the growth rescue rises from -13.7% to -2.98%.

Going from `CC1Cc2ccccc2N1C(=O)CSc1nnc(-c2ccc(S(=O)(=O)N3CCCC3)cc2)n1C` (centres undefined) to `CN(c1ccccc1)S(=O)(=O)c1ccc(C(=O)N2CCN(c3ccccc3Cl)CC2)cc1`, the growth rescue rises from -12% to 19.5%.

Going from `Cc1cc(C)cc(Oc2c(C(F)(F)F)oc3cc(OCC(=O)O)ccc3c2=O)c1` to `CCc1cc2c(=O)c(-c3ccon3)c(N)oc2cc1OC`, the growth rescue falls from -7.69% to -11.8%.

Compared with `CCSC(C)CC1C/C(=N/O)c2c(C)noc2C1` (centres undefined), `CCC(C)NC(=O)c1cc(Cl)ccc1OC` (centres undefined) is higher in growth rescue: 5.53% for the first, 1740% for the second.

Going from `COc1ccc(S(=O)(=O)n2cnc3ccccc32)c(C)c1` to `COc1ccc(Cc2nnc(SCC(=O)Nc3ccc(C)c(Cl)c3)[nH]c2=O)cc1`, the growth rescue rises from -3.94% to 60.7%.

Going from `CCOC(=O)C1=C(C)NC(C)=C(C(=O)OCC)C1C1=COCCO1` to `CCOc1ccc(OCC(=O)OC(C)C(=O)NC2CCCCC2C)cc1` (centres undefined), the growth rescue rises from -16.1% to 4.11%.

First: CCOc1ccc(N(CC(=O)NCCOc2ccccc2OC)S(=O)(=O)c2ccccc2)cc1
Second: Cc1ccc(Cn2c(SCC(=O)N/N=C/c3ccccc3OCC(=O)O)nc3ccccc32)cc1
The growth rescue of the first is lower: 0.484% for the first, 29.2% for the second.

First: CCCc1[nH]nc2c1C(C1CC=CCC1)C(C#N)=C(N)O2 (centres undefined)
Second: NC1=C([N+](=O)[O-])C(c2ccccc2)C2=C(CCCC2=O)O1 (centres undefined)
The growth rescue of the first is higher: 4.92% for the first, -9.51% for the second.

Going from `O=C1CCCN2N=C(SCC(=O)Nc3ccc(Br)cc3)SC2=N1` to `Cc1ccc(-n2c(SCC(=O)Nc3ccc4c(c3)OCO4)nnc2-c2ccoc2C)cc1`, the growth rescue rises from -5.37% to -1.21%.

First: CC(=O)c1ccc(NC(=O)c2ccc(-n3cncn3)c([N+](=O)[O-])c2)cc1
Second: CCOc1ccc(C(=O)Nc2cccc(SC)c2)cc1
The growth rescue of the first is higher: 62.2% for the first, -2.04% for the second.

Going from `O=C(O)CSC(NC(=O)c1cccnc1)(C(F)(F)F)C(F)(F)F` to `CCn1c(SCC(=O)N/N=C/C=C/c2ccccc2[N+](=O)[O-])nnc1-c1ccccc1`, the growth rescue rises from -13.2% to -1.22%.

First: Cc1cccc(C(=O)Nc2ccccc2N2CCN(c3ccc(F)cc3)CC2)c1
Second: O=C(Nc1ccccc1N1CCCC1)c1ccc2ccccc2c1
The growth rescue of the first is higher: 0.874% for the first, -24.5% for the second.

Going from `CC(Sc1ncnc2c1cnn2-c1ccccc1)C(=O)Nc1ccc(N2CCOCC2)cc1` (centres undefined) to `CC1(c2ccccc2)NC(=O)N(CC(=O)Nc2cc(Cl)ccc2N2CCOCC2)C1=O` (centres undefined), the growth rescue rises from -16.6% to 268%.

Compared with `CCn1cc(CN2CCN(CC(C)(C)C)C(CCO)C2)c2ccccc21` (centres undefined), `Cc1ccccc1CN1CCNC(=O)C1CC(=O)NCCC1=CCCCC1` (centres undefined) is lower in growth rescue: 2.63% for the first, -4.34% for the second.

First: O=C(COc1ccc(Cl)cc1)NCc1nnc(SCC(=O)NCC2CCCO2)o1 (centres undefined)
Second: Cn1c(=O)c2c(SCC(=O)NCC3CCCO3)nc(CC(C)(C)C)nc2n(C)c1=O (centres undefined)
The growth rescue of the first is lower: 1.67% for the first, 4.63% for the second.

Going from `CCCCn1c(SCC(=O)NCCc2ccc(OC)c(OC)c2)nc2c1c(=O)n(C)c(=O)n2C` to `CCCSc1nc2c(c(=O)n(C)c(=O)n2C)n1Cc1ccc(C)cc1`, the growth rescue falls from -22.4% to -26.2%.

Going from `NC(N)=NCCCc1cn(CC(=O)N2CCNCC2)nn1` to `COc1cccc(CC(=O)N2CCCC(CCC(=O)N3CCN(c4ccccn4)CC3)C2)c1` (centres undefined), the growth rescue rises from 3.99% to 15%.

Compared with `CC1CCN(C(=S)NC2CC3CCC2C3)CC1` (centres undefined), `CC1CC(C)CN(c2ccc(S(=O)(=O)N3CCOCC3)cc2)C1` (centres undefined) is higher in growth rescue: 8.2% for the first, 18.2% for the second.

Compared with `O=C(c1ccc(N2CCOCC2)c([N+](=O)[O-])c1)N1CCN(c2ccccc2F)CC1`, `O=C(OCC(=O)N1CCOCC1)c1ccc(N2CCOCC2)c([N+](=O)[O-])c1` is higher in growth rescue: -2.08% for the first, 15.5% for the second.

First: S=C(Nc1ccc(Br)cc1Cl)N1CCC2(CC1)OCCO2
Second: CC1CN(C(=S)Nc2ccc(S(N)(=O)=O)cc2)CC(C)O1 (centres undefined)
The growth rescue of the first is higher: 14% for the first, -5.04% for the second.

Going from `CCNc1nc(N)nc(Oc2ccc(OCC)nn2)n1` to `COCCn1c(Cc2cccn2C)nnc1SCC(=O)Nc1nccs1`, the growth rescue falls from 5.12% to 2.9%.

First: COc1cccc2sc3cc(NCC[C@@H]4CCCN4C)ccc3c(=O)c12
Second: CCOc1ccc(CN2CCNC(=O)C2CC(=O)NCCCC2CCCC2)cc1 (centres undefined)
The growth rescue of the first is higher: 4.78% for the first, 3.84% for the second.

First: CC(C)c1ccc(S(=O)(=O)NC2CCCC2)cc1
Second: NS(=O)(=O)c1cc2c(cc1Cl)NC(C(Cl)Cl)NS2(=O)=O (centres undefined)
The growth rescue of the first is higher: 306% for the first, -7.27% for the second.

For `Cc1ccc(Cc2nnc(SCC(=O)Nc3ccc(C)cc3C)[nH]c2=O)cc1`, the growth rescue was 3.03%.

In the case of `COC(=O)c1cc2occc2n1Cc1nc(-c2ccccc2C)oc1C`, the growth rescue is reported as 611% (active).
With `CCCCCCOc1ccc(OC(=O)c2cccnc2)cc1` the growth rescue was 329% (active).
With `Cc1cc(C)cc(NC(=O)C2CCCN(S(=O)(=O)c3ccc4[nH]c(=O)ccc4c3)C2)c1` (centres undefined) the growth rescue was 2800% (active).
With `CCCCCCC(=O)N(O)C1CC(=O)N(c2ccccc2)C1=O` (centres undefined) the growth rescue was 321% (active).
With `COc1cc(CNCc2ccc3c(c2)OCO3)c([N+](=O)[O-])cc1OC` the growth rescue was 1080% (active).
With `CC1CCN(Cc2nc3c(c(=O)n(C)c(=O)n3C)n2CCc2ccccc2)CC1` the growth rescue was 768% (active).
With `CCc1cc2c(=O)c(-c3ccc(F)cc3)c(C(F)(F)F)oc2cc1OCC(=O)O` the growth rescue was 807% (active).
In the case of `Cc1ccc(C)c(S(=O)(=O)n2cnc3ccccc32)c1`, the growth rescue is reported as 439% (active).
For `N#CC1=C(N)OC2=C(C(=O)CCC2)C1C1CC=CCC1` (centres undefined), the growth rescue was 435% (active).
For `O=C(Nc1ccccc1N1CCN(c2ccccc2)CC1)c1cccc(F)c1`, the growth rescue was 516% (active).
For `CCn1c(SCC(=O)N/N=C/c2ccccc2OCC(=O)O)nnc1-c1ccc(C(C)(C)C)cc1`, the growth rescue was 746% (active).
With `CCOc1ccc(Cn2c(SCCCCC#N)nc3c2c(=O)n(C)c(=O)n3C)cc1OCC` the growth rescue was 395% (active).
For `O=C(Oc1ccccc1Cl)c1ccc(N2CCOCC2)c([N+](=O)[O-])c1`, the growth rescue was 334% (active).
For `CCNc1nc(N)nc(-c2cc(Cl)ccc2OC)n1`, the growth rescue was 263% (active).
In the case of `CC1=NC2(CCCc3c2no[n+]3[O-])N(O)C1(C)C` (centres undefined), the growth rescue is reported as 465% (active).
For `Cc1ccc(S(=O)(=O)NC2CCCCCC2)cc1`, the growth rescue was 297% (active).
For `COc1cc(CN2CCNC(=O)C2CC(=O)NCCc2ncccc2C)cc(OC)c1` (centres undefined), the growth rescue was 662% (active).
With `Cc1ccc(Cc2nnc(SCC(=O)Nc3ccccc3C)[nH]c2=O)cc1` the growth rescue was 579% (active).
In the case of `O=C(CSc1nnc(-c2ccccn2)n1-c1ccccc1)Nc1ccc2c(c1)OCO2`, the growth rescue is reported as 354% (active).

Source: PubChem BioAssay AID2716 (Broad Institute, 2010)
